Measurements reported in PubChem BioAssay AID2410 (Southern Research Specialized Biocontainment Screening …, 2010).
The campaign covered roughly 2,500 compounds. About 2,100 (84%) were called active.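 How the source made its calls: active means toxic compounds, whose cell viability fell below 70% of untreated control cells; inactive means the rest.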 So high a share suggests a set chosen from earlier hits. Not all results are given here. Entries with a potency or affinity are not part of this list.

Experiment: HEp-2 cell cytotoxicity, dose response, cytotoxicity control for RSV inhibitor project, HTS (AID 2410);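 further: cells exposed to compound for six days before readout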
Details: HEp-2 viability, luminescence, cytotoxicity counter-screen; series mostly up to 50 µM

Question: With COc1ccc2oc(-c3ccco3)cc(=O)c2c1 as the molecule, how does the outcome read?
Answer: inactive

Question: For O=c1c2ccccc2oc2ccc(-c3ccc4[nH]ccc4c3)cc12, which outcome is on record?
Answer: inactive

Question: Which outcome does the source give for O=C1C2CCCN2c2ccc(S(=O)(=O)N3CCOCC3)cc2N1Cc1ccccc1F (stereo not given) here?
Answer: inactive

Question: With O=C(c1ccc(F)cc1)N1CCN2C(=O)c3ccccc3C12c1ccccc1 (stereo not given) as the molecule, how does the outcome read?
Answer: inactive

Question: With Nc1ccc(Cl)c[n+]1Cc1cccc2cccnc12 as the molecule, how does the outcome read?
Answer: inactive

Question: For N#C/C(=C\c1ccncc1)c1nc2c(s1)CCCC2, which outcome is on record?
Answer: inactive

Question: Which outcome does the source give for COc1ccc2ccc(=O)oc2c1 here?
Answer: inactive

Question: With Cc1c(CC(=O)N2CCN(C(=O)C3COc4ccccc4O3)CC2)c(=O)oc2cc(O)cc(O)c12 (stereo not given) as the molecule, how does the outcome read?
Answer: inactive

Question: For Cc1cc(S(=O)(=O)N2CCCC2)ccc1OCC(=O)Nc1ccccc1, which outcome is on record?
Answer: inactive

Question: Which outcome does the source give for CC(=O)c1ccc2c(ccc3ccccc32)c1 here?
Answer: inactive

Question: For COCCCNC(=O)c1ccc(Cn2c(=O)c3ccccc3n(Cc3ccc(C)cc3)c2=O)cc1, which outcome is on record?
Answer: inactive

Question: With CC(=O)c1c(C)nc(-c2ccc(Cl)cc2)nc1N=CN(C)C as the molecule, how does the outcome read?
Answer: inactive

Question: For O=C1c2ccccc2C(Nc2cccnc2)N1Cc1ccc2c(c1)OCO2 (stereo not given), which outcome is on record?
Answer: inactive

Question: Which outcome does the source give for Cc1ccc2[nH]c(=O)c(COC(=O)c3ccccn3)cc2c1 here?
Answer: inactive

Question: For COc1ccc(NC(=O)C2(c3ccc(NC(=O)c4ccc(OC)cc4)cc3)CCCC2)cc1, which outcome is on record?
Answer: inactive

Question: For Nc1nnnn1/N=C/c1ccc(O)cc1, which outcome is on record?
Answer: inactive

Question: Which outcome does the source give for COCCn1c(-c2ccc(Cl)cc2Cl)nc2c(c(=O)c3ccccc3n2C)c1=O here?
Answer: inactive

Question: With CCCCCC(=O)Nc1nc(C)c(-c2csc(Nc3cc(Cl)ccc3OC)n2)s1 as the molecule, how does the outcome read?
Answer: inactive

Question: For O=C(NC(C(=O)N/N=C/c1cccnc1)c1n[nH]c(=O)c2ccccc12)c1ccccc1 (stereo not given), which outcome is on record?
Answer: inactive

Question: For O=C(NCCSCc1c(F)cccc1Cl)Nc1ccccc1, which outcome is on record?
Answer: inactive

Question: For Cc1nc2cc(Cl)c(Cl)cc2n1-c1ccccn1, which outcome is on record?
Answer: inactive

Question: For Cc1ccc([N+](=O)[O-])cc1S(=O)(=O)Nc1cccc(-c2ccc(N3CCOCC3)nn2)c1, which outcome is on record?
Answer: inactive

Question: For Cc1c(-c2nc(N)nc(Nc3ccc(F)cc3)n2)oc2ccccc12, which outcome is on record?
Answer: inactive

Question: For COC(=O)c1ccc(Nc2nnc(-c3ccc(C)c(S(=O)(=O)NCC4CCCO4)c3)c3ccccc23)cc1 (stereo not given), which outcome is on record?
Answer: inactive

Question: Which outcome does the source give for CCCc1cc(-n2cnc3ccccc32)n2c(nc3ccccc32)c1C#N here?
Answer: inactive

Question: For O=C(CSc1nc2ccccc2c2nc3ccccc3n12)NCc1ccco1, which outcome is on record?
Answer: inactive

Question: Which outcome does the source give for Cc1ccc2cc3cc(C(=O)N4CCCCCC4)oc3nc2c1 here?
Answer: inactive

Question: With Cc1sc(=NC(=O)c2ccco2)n(C)c1-c1ccc(Cl)cc1 as the molecule, how does the outcome read?
Answer: inactive

Question: Which outcome does the source give for Cn1cc(C(N)=O)c2ccccc21 here?
Answer: inactive

Question: With Cc1ccc(C)c(NC(=O)CSc2nc3c(oc4ccccc43)c(=O)n2-c2ccccc2)c1 as the molecule, how does the outcome read?
Answer: inactive

Question: With O=C(Nc1ccon1)c1sc2cc(F)ccc2c1Cl as the molecule, how does the outcome read?
Answer: inactive

Question: For Cc1ccc(/C=N\NC(=O)C2CN(S(=O)(=O)c3ccccc3)CCN2S(=O)(=O)c2ccccc2)cc1 (stereo not given), which outcome is on record?
Answer: inactive

Question: With C/C(N)=C(/C#N)C(=O)CSc1ncnc2ccccc12 as the molecule, how does the outcome read?
Answer: inactive

Question: For C/C(N)=C(/C#N)C(=O)CSc1cc(C)c2cc(C)cc(C)c2n1, which outcome is on record?
Answer: inactive

Question: For COc1ccc(CN2C(=O)c3cccnc3C2Nc2ccc(OC)c(Cl)c2)cc1 (stereo not given), which outcome is on record?
Answer: inactive
